PubChem BioAssay (NCI)
This is part of a sample that, as a whole, favours compounds with a hit. Of some 83,000 tested, about 20% had one in any assay.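 A percent growth of 40 corresponds to 60% growth inhibition; 0 means no net growth; -100 means all cells died. Active threshold: below 10.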 A number with no mark means an inactive call. Active and inactive are the calls of the source.

Tested on: NCI/ADR-RES ovarian
Assay: NCI-60 one-dose screen, 48 h (100 = growth as untreated, 0 = no growth, -100 = all killed)
Conditions: 10 µM unless noted

Row | SMILES | growth
1 | COC(=O)CCC(=O)C(=O)OC | 33.1% [10 mM]
2 | COC(C(=O)[C@@H](O)[C@@H](C)O)[C@@H]1Cc2cc3cc(O[C@H]4C[C@@H](O[C@H]5C[C@@H](O)[C@H](O)C(C)O5)[C@H](O)C(C)O4)cc(O)c3c(O)c2C(=O)[C@H]1O[C@H]1C[C@@H](O[C@H]2C[C@@H](O[C@H]3C[C@@H](OC)[C@H](O)C(C)O3)[C@@H](O)C(C)O2)[C@H](O)C(C)O1 (stereo partly drawn) | 97.5%
3 | CC(C)N1CCN(Cc2ccc3c(NNC(=O)c4ccccc4)nc4cc(F)ccc4n23)CC1 | 6.16% (active)
